Drawing on ChEMBL document CHEMBL1961873, “Compounds: GSK PKIS; Assays: Nanosyn kinase panel” (2012), this text covers inhibition for 15 molecules.

In assay [1] the target is Tyrosine-protein kinase CSK (Homo sapiens) (UniProt P41240). The note with it: at 1 µM.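 Note: each value is an averaged inhibition reading.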
The target in assay [2] is T1, Discoidin domain-containing receptor 2 (Homo sapiens) (UniProt Q16832).
T1 sequence (whole entry): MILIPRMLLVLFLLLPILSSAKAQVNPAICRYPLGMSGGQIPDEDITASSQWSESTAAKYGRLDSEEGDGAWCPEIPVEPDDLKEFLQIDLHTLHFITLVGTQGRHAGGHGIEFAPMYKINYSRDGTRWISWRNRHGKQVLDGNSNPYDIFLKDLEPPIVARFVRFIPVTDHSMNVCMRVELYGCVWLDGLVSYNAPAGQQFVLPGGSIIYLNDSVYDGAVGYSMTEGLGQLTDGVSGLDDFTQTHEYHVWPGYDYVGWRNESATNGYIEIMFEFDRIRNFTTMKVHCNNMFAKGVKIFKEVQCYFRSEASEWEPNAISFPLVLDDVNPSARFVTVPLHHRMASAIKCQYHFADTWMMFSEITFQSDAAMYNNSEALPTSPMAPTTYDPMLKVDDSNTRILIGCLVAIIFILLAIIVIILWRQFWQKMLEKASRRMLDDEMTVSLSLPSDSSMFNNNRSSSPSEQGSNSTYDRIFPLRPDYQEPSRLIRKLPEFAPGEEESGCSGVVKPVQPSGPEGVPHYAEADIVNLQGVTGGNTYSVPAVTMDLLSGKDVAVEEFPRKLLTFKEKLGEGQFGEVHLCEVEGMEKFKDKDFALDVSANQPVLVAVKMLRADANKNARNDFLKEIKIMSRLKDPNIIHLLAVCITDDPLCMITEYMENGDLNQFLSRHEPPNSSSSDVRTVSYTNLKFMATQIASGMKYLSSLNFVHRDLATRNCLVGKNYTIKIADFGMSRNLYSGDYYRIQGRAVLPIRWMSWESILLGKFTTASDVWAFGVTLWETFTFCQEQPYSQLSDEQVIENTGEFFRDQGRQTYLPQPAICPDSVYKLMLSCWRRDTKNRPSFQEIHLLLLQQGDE
As to conditions: at 0.1 µM.

The target in assay [3] is T1, Discoidin domain-containing receptor 2 (Homo sapiens). The note with it: at 1 µM.
Assay [4] concerns the target Epidermal growth factor receptor (Homo sapiens) (UniProt P00533). The note with it: at 0.1 µM.
For assay [5] the target is unchanged. The note with it: at 1 µM.
Assay [6] has as its system Epidermal growth factor receptor (Homo sapiens), P00533 [L858R]. The note with it: at 0.1 µM.
The test system is the same in assay [7]. As to conditions: at 1 µM.
Assay [8] concerns Epidermal growth factor receptor (Homo sapiens), P00533 [L861Q]. As to conditions: at 0.1 µM.
Assay [9] has the same test system. The note with it: at 1 µM.
The subject of assay [10] is Epidermal growth factor receptor (Homo sapiens), P00533 [T790M]. The note with it: at 0.1 µM.

Chain of Epidermal growth factor receptor (Homo sapiens), P00533 [L861Q] (P00533 whole entry L861Q): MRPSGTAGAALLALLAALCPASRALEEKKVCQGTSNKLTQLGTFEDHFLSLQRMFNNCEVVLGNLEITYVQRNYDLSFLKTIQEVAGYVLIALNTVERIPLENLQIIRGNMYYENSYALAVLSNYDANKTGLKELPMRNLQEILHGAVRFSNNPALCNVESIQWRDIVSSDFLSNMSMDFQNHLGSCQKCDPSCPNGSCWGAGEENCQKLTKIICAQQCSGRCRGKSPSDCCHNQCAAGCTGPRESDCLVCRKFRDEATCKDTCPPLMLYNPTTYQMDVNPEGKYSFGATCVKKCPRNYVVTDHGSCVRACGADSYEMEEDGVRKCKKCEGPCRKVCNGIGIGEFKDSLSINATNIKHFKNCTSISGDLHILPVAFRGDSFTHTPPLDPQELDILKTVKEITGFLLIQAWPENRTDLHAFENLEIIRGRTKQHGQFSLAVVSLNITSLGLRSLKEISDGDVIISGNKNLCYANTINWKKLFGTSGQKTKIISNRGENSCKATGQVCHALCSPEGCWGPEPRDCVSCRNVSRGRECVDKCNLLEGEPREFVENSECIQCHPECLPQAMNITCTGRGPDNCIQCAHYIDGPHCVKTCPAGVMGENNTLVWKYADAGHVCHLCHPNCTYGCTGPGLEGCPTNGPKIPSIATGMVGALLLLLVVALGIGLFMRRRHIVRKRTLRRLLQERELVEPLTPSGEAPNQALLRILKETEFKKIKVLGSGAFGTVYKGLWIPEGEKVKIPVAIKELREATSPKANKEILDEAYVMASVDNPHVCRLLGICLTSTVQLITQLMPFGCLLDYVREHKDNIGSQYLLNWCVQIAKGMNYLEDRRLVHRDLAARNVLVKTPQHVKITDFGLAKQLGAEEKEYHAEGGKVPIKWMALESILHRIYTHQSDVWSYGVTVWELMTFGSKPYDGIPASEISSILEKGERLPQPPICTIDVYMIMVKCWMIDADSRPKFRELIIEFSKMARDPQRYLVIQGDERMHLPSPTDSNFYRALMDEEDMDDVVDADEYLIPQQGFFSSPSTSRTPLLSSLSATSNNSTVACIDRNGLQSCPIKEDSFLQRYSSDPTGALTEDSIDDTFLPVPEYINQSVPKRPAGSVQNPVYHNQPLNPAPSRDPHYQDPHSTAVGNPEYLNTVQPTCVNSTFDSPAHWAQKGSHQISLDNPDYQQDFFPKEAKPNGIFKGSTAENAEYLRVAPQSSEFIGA
Chain of Tyrosine-protein kinase CSK (Homo sapiens) (P41240 2-450 limits assumed): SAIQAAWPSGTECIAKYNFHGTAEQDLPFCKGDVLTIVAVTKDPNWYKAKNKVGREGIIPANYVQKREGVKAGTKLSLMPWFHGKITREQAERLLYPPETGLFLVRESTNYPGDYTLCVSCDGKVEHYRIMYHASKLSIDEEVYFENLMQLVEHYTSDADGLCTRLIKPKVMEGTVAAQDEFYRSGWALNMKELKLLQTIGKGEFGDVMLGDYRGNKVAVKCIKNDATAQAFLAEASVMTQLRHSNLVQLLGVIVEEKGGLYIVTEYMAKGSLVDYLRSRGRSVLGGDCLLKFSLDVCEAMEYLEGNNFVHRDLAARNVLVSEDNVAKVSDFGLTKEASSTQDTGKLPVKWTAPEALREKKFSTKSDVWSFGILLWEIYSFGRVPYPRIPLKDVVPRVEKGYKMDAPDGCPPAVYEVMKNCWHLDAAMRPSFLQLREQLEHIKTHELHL
Chain of Epidermal growth factor receptor (Homo sapiens), P00533 [T790M] (P00533 whole entry T790M): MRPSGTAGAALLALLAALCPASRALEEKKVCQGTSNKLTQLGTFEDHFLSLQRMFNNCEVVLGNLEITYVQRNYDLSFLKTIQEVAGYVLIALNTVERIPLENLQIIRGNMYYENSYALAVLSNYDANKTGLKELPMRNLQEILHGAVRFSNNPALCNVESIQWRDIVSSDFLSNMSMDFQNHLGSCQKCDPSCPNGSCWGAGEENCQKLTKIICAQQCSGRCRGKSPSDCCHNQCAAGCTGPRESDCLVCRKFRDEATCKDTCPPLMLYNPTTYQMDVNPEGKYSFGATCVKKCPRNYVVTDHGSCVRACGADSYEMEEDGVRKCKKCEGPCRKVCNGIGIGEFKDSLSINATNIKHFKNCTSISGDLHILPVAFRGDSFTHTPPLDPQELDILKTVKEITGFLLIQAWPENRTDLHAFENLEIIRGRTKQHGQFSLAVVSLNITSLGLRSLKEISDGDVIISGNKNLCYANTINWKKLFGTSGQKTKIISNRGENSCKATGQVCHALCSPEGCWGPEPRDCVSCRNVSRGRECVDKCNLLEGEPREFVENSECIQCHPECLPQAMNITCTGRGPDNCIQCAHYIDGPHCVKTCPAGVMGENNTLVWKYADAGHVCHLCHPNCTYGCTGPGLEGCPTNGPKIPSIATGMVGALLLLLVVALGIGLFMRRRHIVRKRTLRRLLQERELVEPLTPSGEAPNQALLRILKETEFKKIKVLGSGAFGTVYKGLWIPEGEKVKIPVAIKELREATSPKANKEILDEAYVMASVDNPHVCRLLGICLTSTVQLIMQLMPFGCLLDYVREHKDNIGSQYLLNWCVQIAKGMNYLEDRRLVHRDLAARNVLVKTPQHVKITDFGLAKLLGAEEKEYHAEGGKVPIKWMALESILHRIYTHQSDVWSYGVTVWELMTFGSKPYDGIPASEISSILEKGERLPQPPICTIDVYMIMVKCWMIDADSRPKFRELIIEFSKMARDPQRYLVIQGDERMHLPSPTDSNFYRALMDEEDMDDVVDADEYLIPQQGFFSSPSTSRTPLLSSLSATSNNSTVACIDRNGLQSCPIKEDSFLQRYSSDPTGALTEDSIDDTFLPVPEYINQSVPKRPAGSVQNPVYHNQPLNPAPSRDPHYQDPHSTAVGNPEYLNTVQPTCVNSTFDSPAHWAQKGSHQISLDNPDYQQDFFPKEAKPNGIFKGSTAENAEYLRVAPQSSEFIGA
Chain of Epidermal growth factor receptor (Homo sapiens), P00533 [L858R] (P00533 whole entry L858R): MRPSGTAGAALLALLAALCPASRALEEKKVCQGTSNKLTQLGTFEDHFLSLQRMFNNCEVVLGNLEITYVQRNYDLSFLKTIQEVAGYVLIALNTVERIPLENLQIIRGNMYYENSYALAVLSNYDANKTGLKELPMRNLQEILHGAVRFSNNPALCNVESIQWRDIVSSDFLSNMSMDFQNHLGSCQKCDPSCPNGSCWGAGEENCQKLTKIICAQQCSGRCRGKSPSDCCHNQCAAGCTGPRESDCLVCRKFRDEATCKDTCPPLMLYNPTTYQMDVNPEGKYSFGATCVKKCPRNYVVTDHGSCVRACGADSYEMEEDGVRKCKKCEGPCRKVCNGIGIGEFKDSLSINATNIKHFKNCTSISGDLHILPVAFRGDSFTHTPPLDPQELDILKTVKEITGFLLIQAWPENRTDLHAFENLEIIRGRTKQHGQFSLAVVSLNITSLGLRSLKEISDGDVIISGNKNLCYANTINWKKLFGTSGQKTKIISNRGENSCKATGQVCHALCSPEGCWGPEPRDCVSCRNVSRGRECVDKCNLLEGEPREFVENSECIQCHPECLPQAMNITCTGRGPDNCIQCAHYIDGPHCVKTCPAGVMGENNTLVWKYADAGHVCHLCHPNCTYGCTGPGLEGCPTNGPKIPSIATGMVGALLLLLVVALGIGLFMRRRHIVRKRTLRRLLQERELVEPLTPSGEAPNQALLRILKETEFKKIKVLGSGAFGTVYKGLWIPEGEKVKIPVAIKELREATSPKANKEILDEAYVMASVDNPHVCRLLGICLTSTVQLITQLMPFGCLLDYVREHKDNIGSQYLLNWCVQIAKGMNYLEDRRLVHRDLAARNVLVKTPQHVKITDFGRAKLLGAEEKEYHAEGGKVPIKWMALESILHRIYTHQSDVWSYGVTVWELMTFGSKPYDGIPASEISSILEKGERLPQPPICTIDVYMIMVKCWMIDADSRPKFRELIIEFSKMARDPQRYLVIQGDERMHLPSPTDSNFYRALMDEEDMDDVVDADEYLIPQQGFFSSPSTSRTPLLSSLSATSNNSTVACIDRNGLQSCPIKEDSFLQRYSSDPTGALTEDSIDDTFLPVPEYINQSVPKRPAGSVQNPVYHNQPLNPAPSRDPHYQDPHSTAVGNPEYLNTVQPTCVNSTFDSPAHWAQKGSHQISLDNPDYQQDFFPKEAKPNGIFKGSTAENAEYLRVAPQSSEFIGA

As to `CS(=O)(=O)Nc1ccc(-c2cc(-c3ccccc3)cc(C(N)=O)c2N)cc1`, the inhibition – broadly, the relative decrease from the control value, in per cent – in [1] is 1.29%; in assay [2], -0.17%; in [3] it was 1.14%; in assay [4], 11.5%; in assay [5], 17.2%; in assay [6], 1.51%. Moreover, the inhibition in assay [7] was 1.89%; in [8] it was 0.77%; in [9], 5.17%; in assay [10] it was -0.83%.

For `NS(=O)(=O)c1ccc(N/N=C2\C(=O)Nc3ccc(C(=O)NCc4ccncc4)cc32)cc1`, the inhibition in assay [1] is 7.78%; in [2], -0.45%; in assay [3], 3.57%; in assay [4] it was -0.63%; in [5] it was 5.5%; in assay [6] it was 6.1%. Besides, the inhibition in [7] was determined as 4.21%; in assay [8] it was 4.5%; in assay [9] it was 4.52%; in assay [10] it was 2.35%.

For `CCS(=O)(=O)c1ccc(OC)c(Nc2ncc(-c3cccc(F)c3)o2)c1`, the inhibition turned out to be 17.9% in [1]; 5.27% in [2]; 28.3% in assay [3]; 3.05% in [4]; 9.19% in [5]; 9.54% in [6]. In addition, the inhibition in [7] came out at 20.1%; in assay [8] it was 4.09%; in assay [9] it was 8.2%; in assay [10], 3.64%.

With `CS(=O)(=O)CCNCc1ccc(-c2ccc3ncnc(Nc4ccc(OCc5ccccc5)cc4)c3c2)o1`, the inhibition worked out at 9.28% in [1]; 1.74% in [2]; 2.07% in assay [3]; 83.8% in [4]; 94.1% in assay [5]; 31.4% in [6]. For the same molecule, the inhibition in [7] came to 71.2%; in [8], 33%; in assay [9], 55.7%; in assay [10] it was 4.15%.

As for `Cc1nnc(-c2cccc(-c3ccc(C(=O)NCC4CC4)cc3)c2)o1`, the inhibition in assay [1] stood at 7.37%; in assay [2], 2.21%; in [3], 3.42%; in [4], 1.17%; in [5], 3.25%; in [6] it was 2.9%. In addition, the inhibition was found to be 6.91% in [7], 3.75% in assay [8], 5.65% in [9] and 3.93% in assay [10].

As for `Cc1ccc(-c2cc3c(NC(=O)C4CC4)ncnc3o2)cc1`, the inhibition in [1] is 2.78%; in assay [2] it was 0.26%; in assay [3], 1.45%; in assay [4], 3.75%; in [5], 8.67%; in assay [6], 3.53%. Also, the inhibition is 2.75% in assay [7], 2.3% in assay [8], 4.69% in assay [9] and 1.98% in assay [10].

With `c1cnn2ncc(-c3ccnc(NCCCN4CCOCC4)n3)c2c1`, the inhibition in [1] is 1.9%; in assay [2], 2.03%; in [3] it was 1.44%; in [4] it was -0.42%; in [5], 0.23%; in [6], 3.41%. Moreover, the inhibition worked out at 1.28% in assay [7], 1.28% in assay [8], 0.79% in assay [9] and 0.73% in [10].

`CCn1c(-c2nonc2N)nc2cncc(C(=O)NCCNC)c21`: the inhibition in assay [1] is 4.95%; in assay [2], 1.54%; in [3], 2.38%; in assay [4], 0.28%; in [5], 5.41%; in assay [6], 4.66%. Further, the inhibition in assay [7] was 6.79%; in assay [8], 4.01%; in assay [9], 2.21%; in assay [10] it was 2.41%.

For `NS(=O)(=O)c1cccc(N/C=C2\C(=O)Nc3ccccc32)c1`, the inhibition was -0.23% in assay [1]; 4.35% in assay [2]; 6% in [3]; 5.8% in [4]; 9.72% in assay [5]; 2.03% in assay [6]. The inhibition in assay [7] amounted to 3.12%; in assay [8] it was 2.12%; in assay [9], 2.32%; in assay [10], 2.62%.

In the case of `Cc1cc(O)cc(C)c1/C=C/c1cncc(C(=O)OC(C)(C)C)c1`, the inhibition in assay [1] was 32.9%; in assay [2], 1.51%; in assay [3], 2.49%; in assay [4] it was 1.62%; in assay [5], 5.14%; in [6], 3.7%. In addition, the inhibition was found to be 17% in [7], 2.25% in assay [8], 4.72% in [9] and 0.92% in [10].

As for `OCCCNc1nccc(-c2c(-c3ccc(F)cc3)nn3cc(C(F)(F)F)ccc23)n1`, the inhibition in assay [1] worked out at 1.58%; in assay [2], 3.25%; in assay [3], 19.3%; in assay [4] it was 0.97%; in [5] it was 9.16%; in assay [6], 5.62%. For the same molecule, the inhibition in [7] was 24.6%; in assay [8], 2.61%; in [9] it was 6.62%; in [10], 0.96%.

Turning to `COc1cc2c(cc1Nc1nc(Nc3cccc(F)c3C(N)=O)c3cc[nH]c3n1)N(C(=O)CN1CCN(C(C)C)CC1)CC2`, the inhibition is -3.02% in assay [1]; -1.78% in [2]; -0.55% in assay [3]; 2.48% in assay [4]; 17.1% in assay [5]; -0.57% in [6]. Also, the inhibition in [7] turned out to be 15.1%; in assay [8] it was 1.65%; in assay [9], 13.7%; in assay [10] it was 2.59%.

Regarding `Fc1cccc(COc2ccc(Nc3ncncc3C#Cc3ccccc3)cc2Cl)c1`, the inhibition amounted to 6.87% in assay [1]; 1.28% in assay [2]; 1.92% in assay [3]; 23.9% in assay [4]; 72.5% in assay [5]; 3.93% in [6]. In addition, the inhibition in [7] came to 21.7%; in assay [8] it was 16.6%; in [9], 30.2%; in assay [10], 3.89%.

Turning to `COc1cccc(Nc2nccc(-c3cnn4ncccc34)n2)c1`, the inhibition is 11.8% in assay [1]; 0.85% in [2]; 4.16% in assay [3]; -2.03% in assay [4]; 5.8% in [5]; 2.1% in [6]. Moreover, the inhibition in assay [7] was found to be 9.34%; in [8] it was 1.66%; in assay [9] it was 3.56%; in assay [10] it was 1.52%.

Consider `Cn1c(-c2nonc2N)nc2cnccc21`, for which the inhibition in assay [1] was -0.66%; in [2], 0.53%; in assay [3] it was 2.78%; in assay [4], 8.18%; in [5] it was 8.08%; in assay [6], 3.74%. Moreover, the inhibition in assay [7] was 5.92%; in [8], 3.1%; in assay [9] it was 4.3%; in assay [10], 1.55%.
